Measured values: PMC7862700, “An all-to-all approach to the identification of sequence-specific readers for epigenetic DNA modifications on cytosine”

How the values were obtained:
Experiment in all cases: DAPPL (digital affinity profiling via proximity ligation, sequencing); 10 mM Tris-HCl pH 7.5, 50 mM NaCl, 1 mM DTT, 4% glycerol, room temperature, 30 min; GST-TFs on glutathione beads, 16-mer random dsDNA library, 0.1% formaldehyde crosslink after washing; high values mean tight binding
[1] = biological target: T1, FEV (Homo sapiens, UniProt Q99581 1-238); settings: protein: recombinant; tags: N-terminal GST; dsDNA, one strand shown
T1 sequence: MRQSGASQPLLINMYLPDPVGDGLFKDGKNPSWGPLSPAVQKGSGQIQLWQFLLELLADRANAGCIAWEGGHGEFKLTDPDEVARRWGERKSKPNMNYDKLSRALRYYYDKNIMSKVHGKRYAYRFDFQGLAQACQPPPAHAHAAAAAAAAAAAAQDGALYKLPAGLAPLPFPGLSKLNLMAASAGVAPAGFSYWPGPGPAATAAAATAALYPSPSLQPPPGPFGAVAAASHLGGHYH
How it was run: (§1)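 Yeast served to express human transcription factors as GST fusions, which were then captured on glutathione beads and labelled with DNA barcodes. Pooled with a tag-only sample, they were incubated with 200 nmole of a 16-mer random double-stranded DNA library for 30 min at room temperature in Tris/NaCl/DTT/glycerol buffer, washed, crosslinked with 0.1% formaldehyde, ligated by proximity, amplified by PCR and sequenced. Dividing each hexamer's read frequency for a factor by its frequency for the tag-only sample gives the binding signal.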

[2] = biological target: ETV5 (Homo sapiens, UniProt P41161 1-510); settings: protein: recombinant; tags: N-terminal GST; dsDNA, one strand shown
How it was run: as §1

[3] = biological target: HSF1 (Homo sapiens, UniProt Q00613 1-529); settings: protein: recombinant; tags: N-terminal GST; chain copies: 3; dsDNA, one strand shown
How it was run: as §1

[4] = biological target: T2, SPIC (Homo sapiens, UniProt Q8N5J4 1-248); settings: protein: recombinant; tags: N-terminal GST; dsDNA, one strand shown
T2 sequence: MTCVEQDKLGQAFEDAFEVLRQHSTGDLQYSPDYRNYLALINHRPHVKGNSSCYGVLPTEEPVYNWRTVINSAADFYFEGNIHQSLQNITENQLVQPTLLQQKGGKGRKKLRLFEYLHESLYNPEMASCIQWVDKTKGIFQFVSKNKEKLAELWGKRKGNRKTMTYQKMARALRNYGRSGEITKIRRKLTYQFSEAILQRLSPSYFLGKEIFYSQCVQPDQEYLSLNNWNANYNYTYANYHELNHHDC
How it was run: as §1

[5] = biological target: ELF4 (Homo sapiens, UniProt Q99607 1-663); settings: protein: recombinant; tags: N-terminal GST; dsDNA, one strand shown
How it was run: as §1

[6] = biological target: T3, ELK4 (Homo sapiens, UniProt P28324-2 1-405); settings: protein: recombinant; tags: N-terminal GST; dsDNA, one strand shown
T3 sequence: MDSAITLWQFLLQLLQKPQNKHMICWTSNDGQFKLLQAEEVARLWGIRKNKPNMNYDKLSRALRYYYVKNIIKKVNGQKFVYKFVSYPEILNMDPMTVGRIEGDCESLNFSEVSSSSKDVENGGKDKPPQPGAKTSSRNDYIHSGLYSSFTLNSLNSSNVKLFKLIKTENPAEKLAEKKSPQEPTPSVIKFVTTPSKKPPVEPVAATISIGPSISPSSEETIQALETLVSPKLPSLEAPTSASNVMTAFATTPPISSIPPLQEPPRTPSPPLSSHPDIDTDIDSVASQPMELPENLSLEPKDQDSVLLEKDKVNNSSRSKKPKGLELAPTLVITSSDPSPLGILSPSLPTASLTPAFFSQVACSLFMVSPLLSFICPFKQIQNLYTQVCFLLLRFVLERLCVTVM
How it was run: as §1

[7] = biological target: T4, ETV2 (Homo sapiens, UniProt O00321 1-342); settings: protein: recombinant; tags: N-terminal GST; dsDNA, one strand shown
T4 sequence: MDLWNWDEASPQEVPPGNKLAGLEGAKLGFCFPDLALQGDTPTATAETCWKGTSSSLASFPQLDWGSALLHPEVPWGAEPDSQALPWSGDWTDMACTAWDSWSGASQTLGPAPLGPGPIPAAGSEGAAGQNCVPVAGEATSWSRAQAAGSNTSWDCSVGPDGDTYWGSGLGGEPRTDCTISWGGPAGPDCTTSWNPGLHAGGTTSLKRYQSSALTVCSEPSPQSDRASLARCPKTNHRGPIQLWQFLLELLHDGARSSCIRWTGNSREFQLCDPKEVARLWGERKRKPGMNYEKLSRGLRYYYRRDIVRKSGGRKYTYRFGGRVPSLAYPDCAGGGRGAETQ
How it was run: as §1

[8] = biological target: T5, ELF3 (Homo sapiens, UniProt P78545 1-371); settings: protein: recombinant; tags: N-terminal GST; dsDNA, one strand shown
T5 sequence: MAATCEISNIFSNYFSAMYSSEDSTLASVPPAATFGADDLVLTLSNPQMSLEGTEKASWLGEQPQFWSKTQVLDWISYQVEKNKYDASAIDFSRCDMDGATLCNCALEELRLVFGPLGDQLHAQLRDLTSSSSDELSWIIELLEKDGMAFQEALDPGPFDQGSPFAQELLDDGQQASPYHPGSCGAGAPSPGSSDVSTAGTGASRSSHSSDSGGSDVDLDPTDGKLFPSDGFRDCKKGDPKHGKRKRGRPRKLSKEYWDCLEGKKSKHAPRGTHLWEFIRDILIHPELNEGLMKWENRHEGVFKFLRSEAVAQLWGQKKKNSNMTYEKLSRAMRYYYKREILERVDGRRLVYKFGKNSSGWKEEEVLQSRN
How it was run: as §1

[9] = biological target: CRX (Homo sapiens, UniProt O43186 1-299); settings: protein: recombinant; tags: N-terminal GST; dsDNA, one strand shown
How it was run: as §1

[10] = biological target: ETV1 (Homo sapiens, UniProt P50549 1-477); settings: protein: recombinant; tags: N-terminal GST; dsDNA, one strand shown
How it was run: as §1

[11] = biological target: T6, ERF (Homo sapiens, UniProt P50548 1-548); settings: protein: recombinant; tags: N-terminal GST; dsDNA, one strand shown
T6 sequence: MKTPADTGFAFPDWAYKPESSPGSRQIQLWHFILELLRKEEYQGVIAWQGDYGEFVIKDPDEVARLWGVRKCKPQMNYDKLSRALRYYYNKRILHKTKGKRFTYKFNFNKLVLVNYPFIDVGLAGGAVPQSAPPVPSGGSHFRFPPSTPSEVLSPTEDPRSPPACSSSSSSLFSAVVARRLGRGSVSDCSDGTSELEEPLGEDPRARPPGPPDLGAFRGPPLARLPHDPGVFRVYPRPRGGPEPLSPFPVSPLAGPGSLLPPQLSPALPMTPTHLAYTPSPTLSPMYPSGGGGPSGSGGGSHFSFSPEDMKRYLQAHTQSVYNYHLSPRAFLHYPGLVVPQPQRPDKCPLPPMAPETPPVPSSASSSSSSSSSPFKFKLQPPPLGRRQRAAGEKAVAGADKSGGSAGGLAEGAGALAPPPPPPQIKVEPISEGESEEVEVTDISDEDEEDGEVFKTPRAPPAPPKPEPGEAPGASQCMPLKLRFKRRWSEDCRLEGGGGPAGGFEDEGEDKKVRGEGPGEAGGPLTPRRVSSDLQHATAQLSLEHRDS
How it was run: as §1

[12] = biological target: T7, ETV3L (Homo sapiens, UniProt Q6ZN32 1-361); settings: protein: recombinant; tags: N-terminal GST; dsDNA, one strand shown
T7 sequence: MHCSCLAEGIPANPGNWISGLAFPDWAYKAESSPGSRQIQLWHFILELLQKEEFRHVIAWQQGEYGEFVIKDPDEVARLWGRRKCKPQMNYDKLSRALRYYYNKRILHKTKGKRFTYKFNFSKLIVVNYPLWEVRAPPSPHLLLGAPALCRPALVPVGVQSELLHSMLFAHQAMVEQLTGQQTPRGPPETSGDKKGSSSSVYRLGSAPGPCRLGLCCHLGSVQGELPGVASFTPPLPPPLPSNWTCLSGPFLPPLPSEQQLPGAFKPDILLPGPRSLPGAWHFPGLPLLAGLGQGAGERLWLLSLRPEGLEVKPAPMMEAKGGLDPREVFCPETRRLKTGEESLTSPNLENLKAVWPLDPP
How it was run: as §1

[13] = biological target: T8, ETS2 (Homo sapiens, UniProt P15036 1-469); settings: protein: recombinant; tags: N-terminal GST; dsDNA, one strand shown
T8 sequence: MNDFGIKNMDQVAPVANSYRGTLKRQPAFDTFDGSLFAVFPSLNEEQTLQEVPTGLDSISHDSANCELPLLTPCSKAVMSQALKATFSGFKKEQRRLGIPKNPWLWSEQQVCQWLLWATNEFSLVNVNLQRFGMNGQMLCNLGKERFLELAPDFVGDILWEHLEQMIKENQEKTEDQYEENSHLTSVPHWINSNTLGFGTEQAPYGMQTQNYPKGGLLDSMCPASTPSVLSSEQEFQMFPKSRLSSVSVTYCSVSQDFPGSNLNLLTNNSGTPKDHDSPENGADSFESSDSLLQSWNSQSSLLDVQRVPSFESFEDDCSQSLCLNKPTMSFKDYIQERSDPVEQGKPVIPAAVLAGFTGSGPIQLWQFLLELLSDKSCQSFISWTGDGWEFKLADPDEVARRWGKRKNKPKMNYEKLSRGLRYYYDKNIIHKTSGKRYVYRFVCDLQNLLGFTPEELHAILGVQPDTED
How it was run: as §1

[14] = biological target: T9, SPDEF (Homo sapiens, UniProt O95238 1-335); settings: protein: recombinant; tags: N-terminal GST; dsDNA, one strand shown
T9 sequence: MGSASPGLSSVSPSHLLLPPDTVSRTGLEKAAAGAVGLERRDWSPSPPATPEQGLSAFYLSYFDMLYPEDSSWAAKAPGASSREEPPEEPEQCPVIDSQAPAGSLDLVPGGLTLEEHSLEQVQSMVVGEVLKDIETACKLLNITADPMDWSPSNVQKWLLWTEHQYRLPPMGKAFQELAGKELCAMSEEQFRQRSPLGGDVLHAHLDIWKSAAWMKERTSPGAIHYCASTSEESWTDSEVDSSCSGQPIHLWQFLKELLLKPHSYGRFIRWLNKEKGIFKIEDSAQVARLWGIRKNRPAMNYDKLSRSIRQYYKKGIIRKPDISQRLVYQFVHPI
How it was run: as §1

[15] = biological target: T10, ETV7 (Homo sapiens, UniProt Q9Y603 1-341); settings: protein: recombinant; tags: N-terminal GST; dsDNA, one strand shown
T10 sequence: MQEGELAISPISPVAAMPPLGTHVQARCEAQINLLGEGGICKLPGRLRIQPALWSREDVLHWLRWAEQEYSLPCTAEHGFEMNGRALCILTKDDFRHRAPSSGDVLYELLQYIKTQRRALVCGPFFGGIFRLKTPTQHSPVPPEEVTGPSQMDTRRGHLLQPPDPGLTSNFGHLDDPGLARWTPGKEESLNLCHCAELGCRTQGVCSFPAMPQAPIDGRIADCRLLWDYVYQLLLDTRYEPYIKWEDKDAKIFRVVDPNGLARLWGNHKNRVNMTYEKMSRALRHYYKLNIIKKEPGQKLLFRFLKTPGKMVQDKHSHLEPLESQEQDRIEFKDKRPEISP
How it was run: as §1

[16] = biological target: T11, ELF5 (Homo sapiens, UniProt Q9UKW6-2 1-255); settings: protein: recombinant; tags: N-terminal GST; dsDNA, one strand shown
T11 sequence: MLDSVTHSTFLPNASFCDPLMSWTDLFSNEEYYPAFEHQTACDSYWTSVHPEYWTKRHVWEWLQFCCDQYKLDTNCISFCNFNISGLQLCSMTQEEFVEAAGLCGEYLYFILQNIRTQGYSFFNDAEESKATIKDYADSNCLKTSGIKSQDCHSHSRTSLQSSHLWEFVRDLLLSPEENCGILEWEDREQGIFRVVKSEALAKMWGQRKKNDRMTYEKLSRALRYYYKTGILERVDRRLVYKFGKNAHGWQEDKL
How it was run: as §1

[17] = biological target: T12, ETV3 (Homo sapiens, UniProt P41162-2 1-143); settings: protein: recombinant; tags: N-terminal GST; dsDNA, one strand shown
T12 sequence: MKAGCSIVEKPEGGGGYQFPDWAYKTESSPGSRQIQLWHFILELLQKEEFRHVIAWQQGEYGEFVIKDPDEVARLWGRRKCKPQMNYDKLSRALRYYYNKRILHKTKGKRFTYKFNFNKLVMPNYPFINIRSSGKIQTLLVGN
How it was run: as §1

[18] = biological target: ETV6 (Homo sapiens, UniProt P41212 1-452); settings: protein: recombinant; tags: N-terminal GST; dsDNA, one strand shown
How it was run: as §1

Sequence of ETV5 (P41161 whole entry): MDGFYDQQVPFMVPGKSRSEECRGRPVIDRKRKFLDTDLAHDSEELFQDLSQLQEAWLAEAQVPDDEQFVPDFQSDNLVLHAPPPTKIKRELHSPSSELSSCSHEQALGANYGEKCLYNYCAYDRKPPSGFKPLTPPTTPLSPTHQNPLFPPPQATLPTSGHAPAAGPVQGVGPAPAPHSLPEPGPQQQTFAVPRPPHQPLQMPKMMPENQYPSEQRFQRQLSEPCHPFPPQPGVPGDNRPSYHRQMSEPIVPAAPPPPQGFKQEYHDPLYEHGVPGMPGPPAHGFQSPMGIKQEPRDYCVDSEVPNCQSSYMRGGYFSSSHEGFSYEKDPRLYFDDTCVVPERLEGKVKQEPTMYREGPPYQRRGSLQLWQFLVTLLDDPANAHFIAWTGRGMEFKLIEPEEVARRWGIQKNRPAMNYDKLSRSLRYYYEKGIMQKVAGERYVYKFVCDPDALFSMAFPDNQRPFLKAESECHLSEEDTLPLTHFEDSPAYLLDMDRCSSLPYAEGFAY
Sequence of ETV6 (P41212 whole entry): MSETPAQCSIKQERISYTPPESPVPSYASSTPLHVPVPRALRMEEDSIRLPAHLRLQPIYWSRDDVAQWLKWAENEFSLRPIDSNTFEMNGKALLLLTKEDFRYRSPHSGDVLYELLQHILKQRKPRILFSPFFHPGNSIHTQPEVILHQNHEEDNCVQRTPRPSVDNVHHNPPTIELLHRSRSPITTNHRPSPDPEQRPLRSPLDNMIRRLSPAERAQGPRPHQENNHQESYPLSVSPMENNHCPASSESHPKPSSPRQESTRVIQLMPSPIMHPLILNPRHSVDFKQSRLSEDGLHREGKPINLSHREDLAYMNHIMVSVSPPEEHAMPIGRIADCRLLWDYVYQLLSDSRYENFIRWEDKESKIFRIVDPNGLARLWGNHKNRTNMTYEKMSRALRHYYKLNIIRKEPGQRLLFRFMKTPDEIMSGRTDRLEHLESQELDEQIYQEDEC
Sequence of CRX (O43186 whole entry): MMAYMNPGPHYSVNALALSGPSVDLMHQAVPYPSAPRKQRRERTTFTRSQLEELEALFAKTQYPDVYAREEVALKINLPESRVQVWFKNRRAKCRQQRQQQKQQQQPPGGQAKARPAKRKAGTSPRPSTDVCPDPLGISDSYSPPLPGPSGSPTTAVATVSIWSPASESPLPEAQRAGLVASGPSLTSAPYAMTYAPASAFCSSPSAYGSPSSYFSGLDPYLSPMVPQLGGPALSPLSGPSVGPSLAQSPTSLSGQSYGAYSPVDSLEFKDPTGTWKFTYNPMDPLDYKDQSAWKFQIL
Sequence of ETV1 (P50549 whole entry): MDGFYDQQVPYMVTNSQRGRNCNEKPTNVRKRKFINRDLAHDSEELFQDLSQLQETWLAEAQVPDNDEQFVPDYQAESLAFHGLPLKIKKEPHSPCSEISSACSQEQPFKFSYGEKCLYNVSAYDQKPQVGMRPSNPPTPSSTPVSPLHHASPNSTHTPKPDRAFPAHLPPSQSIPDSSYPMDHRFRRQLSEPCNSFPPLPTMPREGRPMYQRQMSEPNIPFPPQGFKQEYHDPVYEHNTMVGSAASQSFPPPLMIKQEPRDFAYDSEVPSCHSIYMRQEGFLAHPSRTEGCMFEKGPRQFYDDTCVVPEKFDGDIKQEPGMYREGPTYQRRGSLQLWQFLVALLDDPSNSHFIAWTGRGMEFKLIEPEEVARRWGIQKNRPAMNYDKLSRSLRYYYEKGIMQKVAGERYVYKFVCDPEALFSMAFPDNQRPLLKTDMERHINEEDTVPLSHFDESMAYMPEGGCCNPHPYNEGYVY
Sequence of HSF1 (Q00613 whole entry): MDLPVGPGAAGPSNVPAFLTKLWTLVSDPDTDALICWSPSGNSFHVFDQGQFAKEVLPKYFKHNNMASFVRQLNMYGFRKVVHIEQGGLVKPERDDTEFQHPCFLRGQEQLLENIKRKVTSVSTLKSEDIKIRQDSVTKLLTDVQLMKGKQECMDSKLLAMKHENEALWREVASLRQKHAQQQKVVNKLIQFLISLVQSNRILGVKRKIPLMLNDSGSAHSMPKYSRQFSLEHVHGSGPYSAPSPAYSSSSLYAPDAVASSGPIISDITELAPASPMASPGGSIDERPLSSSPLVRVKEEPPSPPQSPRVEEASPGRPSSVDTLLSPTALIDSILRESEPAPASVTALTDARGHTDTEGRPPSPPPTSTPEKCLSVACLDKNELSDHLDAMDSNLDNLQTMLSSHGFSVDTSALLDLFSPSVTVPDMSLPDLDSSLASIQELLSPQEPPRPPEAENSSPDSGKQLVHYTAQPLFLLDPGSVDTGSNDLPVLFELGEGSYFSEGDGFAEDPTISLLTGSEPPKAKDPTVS
Sequence of ELF4 (Q99607 whole entry): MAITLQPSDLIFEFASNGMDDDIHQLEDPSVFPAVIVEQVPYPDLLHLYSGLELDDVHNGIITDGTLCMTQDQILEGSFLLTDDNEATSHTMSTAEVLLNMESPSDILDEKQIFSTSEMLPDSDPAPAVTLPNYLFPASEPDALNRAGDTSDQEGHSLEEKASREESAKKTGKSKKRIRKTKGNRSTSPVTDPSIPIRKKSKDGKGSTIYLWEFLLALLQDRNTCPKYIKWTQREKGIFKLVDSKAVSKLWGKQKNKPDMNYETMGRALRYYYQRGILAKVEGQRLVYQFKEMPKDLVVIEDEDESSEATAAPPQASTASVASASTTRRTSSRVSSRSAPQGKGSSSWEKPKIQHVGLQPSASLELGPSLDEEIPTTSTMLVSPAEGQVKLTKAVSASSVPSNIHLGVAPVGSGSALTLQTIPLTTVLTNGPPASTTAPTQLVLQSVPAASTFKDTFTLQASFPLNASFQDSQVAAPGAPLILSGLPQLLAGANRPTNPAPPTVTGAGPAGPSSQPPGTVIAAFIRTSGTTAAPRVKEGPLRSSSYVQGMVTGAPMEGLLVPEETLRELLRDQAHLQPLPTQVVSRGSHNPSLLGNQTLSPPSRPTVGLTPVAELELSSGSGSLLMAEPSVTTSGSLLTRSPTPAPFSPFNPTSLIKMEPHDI

**Q.** For ACTTGG, which binding signal [1] is on record?
**A.** 1.17 fold enrichment (6-mer frequency, TF over GST control)

**Q.** And the binding signal [2]?
**A.** 1.21 fold enrichment (6-mer frequency, TF over GST control)

**Q.** And the binding signal [3]?
**A.** 1.09 fold enrichment (6-mer frequency, TF over GST control)

**Q.** What about the binding signal [4] of the same sequence?
**A.** 1.27 fold enrichment (6-mer frequency, TF over GST control)

**Q.** And the binding signal [5]?
**A.** 1.31 fold enrichment (6-mer frequency, TF over GST control)

**Q.** What about the binding signal [6] of the same sequence?
**A.** 1.28 fold enrichment (6-mer frequency, TF over GST control)

**Q.** And the binding signal [7]?
**A.** 1.15 fold enrichment (6-mer frequency, TF over GST control)

**Q.** What about the binding signal [8] of the same sequence?
**A.** 1.36 fold enrichment (6-mer frequency, TF over GST control)

**Q.** And the binding signal [9]?
**A.** 1.1 fold enrichment (6-mer frequency, TF over GST control)

**Q.** What about the binding signal [10] of the same sequence?
**A.** 1.25 fold enrichment (6-mer frequency, TF over GST control)

**Q.** What about the binding signal [11] of the same sequence?
**A.** 1.28 fold enrichment (6-mer frequency, TF over GST control)

**Q.** And the binding signal [12]?
**A.** 1.15 fold enrichment (6-mer frequency, TF over GST control)

**Q.** And the binding signal [13]?
**A.** 1.16 fold enrichment (6-mer frequency, TF over GST control)

**Q.** What about the binding signal [14] of the same sequence?
**A.** 1.21 fold enrichment (6-mer frequency, TF over GST control)

**Q.** What about the binding signal [15] of the same sequence?
**A.** 1.2 fold enrichment (6-mer frequency, TF over GST control)

**Q.** What about the binding signal [16] of the same sequence?
**A.** 1.16 fold enrichment (6-mer frequency, TF over GST control)

**Q.** What about the binding signal [17] of the same sequence?
**A.** 1.2 fold enrichment (6-mer frequency, TF over GST control)

**Q.** And the binding signal [18]?
**A.** 1.16 fold enrichment (6-mer frequency, TF over GST control)
